Data taken from PubChem BioAssay (EPA / NIEHS).
Where a structure was tested more than once in an assay, its records may differ in their call. Calls of active or inactive are those of the source. How the source made its calls: active means hit-call score of the fitted dose curve at least 0.9, where 1 is the maximum; inactive means score below 0.9.

What was measured:
[1] = read-out: Thrombomodulin, THBD (gene 7056); experiment: BSK_CASM3C_Thrombomodulin: BioMAP Diversity Plus: CASM3C Assay for Thrombomodulin Biomarker Activity (AID 2283051); conditions: primary human coronary artery smooth muscle cells; actives raise or lower the signal;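 further: thrombomodulin protein level measured by ELISA 24 h after dosing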
[2] = read-out: Tissue Factor, F3 (gene 2152); experiment: BSK_CASM3C_TissueFactor: BioMAP Diversity Plus: CASM3C Assay for Tissue Factor Biomarker Activity (AID 2283052); conditions: primary human coronary artery smooth muscle cells; actives raise or lower the signal;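 further: cell surface tissue factor protein level read by ELISA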
[3] = read-out: Interferon-gamma inducible Protein 10 (IP10), CXCL10 (gene 3627); experiment: BSK_hDFCGF_IP10: BioMAP Diversity Plus: hDFCGF Assay for Interferon-gamma inducible Protein 10 (IP10) Biomarker Activity (AID 2283053); conditions: primary human foreskin fibroblasts; actives raise or lower the signal
Procedure, shortened: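 IP-10 levels, quantified by ELISA, are taken from human foreskin fibroblast cultures 24 h after chemical treatment, with DMSO serving as negative control and baseline for bidirectional analysis.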

[4] = read-out: Urokinase-type plasminogen activator receptor (uPAR), PLAUR (gene 5329); experiment: BSK_CASM3C_uPAR: BioMAP Diversity Plus: CASM3C Assay for Urokinase-type plasminogen activator receptor (uPAR) Biomarker Activity (AID 2283054); conditions: primary human coronary artery smooth muscle cells; actives raise or lower the signal;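 further: cell-surface uPAR protein level quantified by ELISA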
[5] = read-out: Vascular cell adhesion molecule 1 (VCAM1), VCAM1 (gene 7412); experiment: BSK_CASM3C_VCAM1: BioMAP Diversity Plus: CASM3C Assay for Vascular cell adhesion molecule 1 (VCAM1) Biomarker Activity (AID 2283055); conditions: primary human coronary artery smooth muscle cells; actives raise or lower the signal;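 further: VCAM-1 protein level quantified by ELISA on the cells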
[6] = read-out: Collagen III, COL3A1 (gene 1281); experiment: BSK_hDFCGF_CollagenIII: BioMAP Diversity Plus: hDFCGF Assay for Collagen III Biomarker Activity (AID 2283056); conditions: primary human foreskin fibroblasts; actives raise or lower the signal
Procedure, shortened: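 Human foreskin fibroblast primary cultures sampled 24 h after dosing; Collagen III quantified by ELISA. Signal fitted bidirectionally against DMSO baseline.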

[7] = read-out: Epidermal growth factor receptor (EGFR), EGFR (gene 1956); experiment: BSK_hDFCGF_EGFR: BioMAP Diversity Plus: hDFCGF Assay for Epidermal growth factor receptor (EGFR) Biomarker Activity (AID 2283057); conditions: primary human foreskin fibroblasts; actives raise or lower the signal
Procedure, shortened: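 Measured by ELISA: EGFR levels on primary human foreskin fibroblasts 24 h after chemical treatment, analysed relative to DMSO with bidirectional fitting.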

[8] = read-out: Interleukin-8 (IL8), CXCL8 (gene 3576); experiment: BSK_hDFCGF_IL8: BioMAP Diversity Plus: hDFCGF Assay for Interleukin-8 (IL8) Biomarker Activity (AID 2283058); conditions: primary human foreskin fibroblasts; actives raise or lower the signal
Procedure, shortened: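 Primary human foreskin fibroblasts (hDFCGF system) dosed with chemical; IL-8 measured by ELISA 24 hours later. Bidirectional curve fitting relative to DMSO baseline; cytotoxicity tracked in parallel cultures by SRB total protein staining.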

[9] = BSK_hDFCGF_Proliferation: Cell Proliferation Assessment in the BioMAP Diversity Plus: hDFCGF Assay (AID 2283059); conditions: primary human foreskin fibroblasts;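 further: curves fitted for both rise and fall of signal versus DMSO baseline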
Procedure, shortened: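 Sub-confluent human foreskin fibroblast cultures receive test chemical […]. Relative cell number is quantified by sulforhodamine B staining (0.1%, after 10% TCA fixation) at 560 nm, with bidirectional fitting referenced to DMSO.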

[10] = read-out: Macrophage colony-stimulating factor (MCSF), CSF1 (gene 1435); experiment: BSK_hDFCGF_MCSF: BioMAP Diversity Plus: hDFCGF Assay for Macrophage colony-stimulating factor (MCSF) Biomarker Activity (AID 2283060); conditions: primary human foreskin fibroblasts; actives raise or lower the signal
Procedure, shortened: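 Human foreskin fibroblast primary cultures; M-CSF measured by ELISA 24 hours after chemical dosing. Bidirectional fitting relative to DMSO, with overt cytotoxicity tracked by parallel SRB total-protein staining (0.1% SRB, 10% TCA fixation, 560 nm).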

[11] = BSK_hDFCGF_SRB: Viability Assessment in the BioMAP Diversity Plus: hDFCGF Assay (AID 2283061); conditions: primary human foreskin fibroblasts;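 further: cells exposed to compound for 24 h before the read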
Procedure, shortened: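 Human foreskin fibroblasts in 96-well plates were treated 24 h. Total protein was measured by 0.1% SRB staining after 10% TCA fixation, read at 560 nm. Data were fitted bidirectionally against DMSO.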

[12] = read-out: TIMP metallopeptidase inhibitor 1 (TIMP1), TIMP1 (gene 7076); experiment: BSK_hDFCGF_TIMP1: BioMAP Diversity Plus: hDFCGF Assay for TIMP metallopeptidase inhibitor 1 (TIMP1) Biomarker Activity (AID 2283062); conditions: primary human foreskin fibroblasts; actives raise or lower the signal
Procedure, shortened: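 Human foreskin fibroblast primary cultures dosed for 24 h; secreted/surface TIMP-1 quantified by ELISA. Bidirectional curve fitting against DMSO baseline; cytotoxicity tracked in parallel cultures by SRB total-protein staining.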

[13] = read-out: Matrix Metallopeptidase 1 (MMP1), MMP1 (gene 4312); experiment: BSK_hDFCGF_MMP1: BioMAP Diversity Plus: hDFCGF Assay for Matrix Metallopeptidase 1 (MMP1) Biomarker Activity (AID 2283064); conditions: primary human foreskin fibroblasts; actives raise or lower the signal
Procedure, shortened: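 Primary human foreskin fibroblasts in the hDFCGF system were dosed with test chemical, and MMP1 was measured by ELISA 24 h later. Values come from bidirectional curve fitting against the DMSO baseline.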

[14] = read-out: Vascular cell adhesion molecule 1 (VCAM1), VCAM1 (gene 7412); experiment: BSK_hDFCGF_VCAM1: BioMAP Diversity Plus: hDFCGF Assay for Vascular cell adhesion molecule 1 (VCAM1) Biomarker Activity (AID 2283065); conditions: primary human foreskin fibroblasts; actives raise or lower the signal;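 on AC50: VCAM-1 protein level quantified by ELISA after 24 h chemical exposure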
Procedure, shortened: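 Human foreskin fibroblast primary cells dosed with chemical, VCAM-1 measured by ELISA at 24 h. Bidirectional curve fitting relative to DMSO as negative control/baseline.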

[15] = read-out: Plasminogen activator inhibitor-1 (PAI1), SERPINE1 (gene 5054); experiment: BSK_hDFCGF_PAI1: BioMAP Diversity Plus: hDFCGF Assay for Plasminogen activator inhibitor-1 (PAI1) Biomarker Activity (AID 2283066); conditions: primary human foreskin fibroblasts; actives raise or lower the signal
Procedure, shortened: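 PAI-1 levels, determined by ELISA, served as the endpoint in human foreskin fibroblast cultures exposed to compound for 24 h, with DMSO as baseline.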

[16] = read-out: Intercellular Adhesion Molecule 1 (ICAM1), ICAM1 (gene 3383); experiment: BSK_KF3CT_ICAM1: BioMAP Diversity Plus: KF3CT Assay for Intercellular Adhesion Molecule 1 (ICAM1) Biomarker Activity (AID 2283067); conditions: primary human keratinocytes with fibroblasts; actives raise or lower the signal
Procedure, shortened: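 Human keratinocyte–foreskin fibroblast co-culture was treated for 24 h. Cell-surface ICAM-1 was quantified by ELISA, fitted bidirectionally relative to DMSO. Cytotoxicity was checked in parallel cultures by SRB total-protein staining.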

[17] = read-out: Interferon-gamma inducible Protein 10 (IP10), CXCL10 (gene 3627); experiment: BSK_KF3CT_IP10: BioMAP Diversity Plus: KF3CT Assay for Interferon-gamma inducible Protein 10 (IP10) Biomarker Activity (AID 2283068); conditions: primary human keratinocytes with fibroblasts; actives raise or lower the signal
Procedure, shortened: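 ELISA read-out of IP-10 after 24 h chemical dosing of human skin primary co-culture (keratinocytes, foreskin fibroblasts). Gain or loss of signal relative to DMSO, bidirectional curve fit.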

[18] = BSK_KF3CT_SRB: Viability Assessment in the BioMAP Diversity Plus: KF3CT Assay (AID 2283069); conditions: primary human keratinocytes with fibroblasts;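 further: total protein by sulforhodamine B staining as a cytotoxicity measure; read 24 h after compound addition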
Procedure, shortened: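 Human primary keratinocyte plus foreskin fibroblast co-culture exposed to chemicals for 24 h. Total protein measured by 0.1% sulforhodamine B staining after 10% TCA fixation, read at 560 nm; bidirectional fitting versus DMSO baseline.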

[19] = read-out: Interleukin-1 alpha (IL1a), IL1A (gene 3552); experiment: BSK_KF3CT_IL1a: BioMAP Diversity Plus: KF3CT Assay for Interleukin-1 alpha (IL1a) Biomarker Activity (AID 2283070); conditions: primary human keratinocytes with fibroblasts; actives raise or lower the signal
Procedure, shortened: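 Human keratinocyte plus foreskin fibroblast primary co-culture, sampled 24 h after chemical dosing. IL-1a measured by ELISA; responses fitted bidirectionally against DMSO baseline (negative control), so gain or loss of signal both count.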

[20] = read-out: Monokine induced gamma interferon (MIG), CXCL9 (gene 4283); experiment: BSK_hDFCGF_MIG: BioMAP Diversity Plus: hDFCGF Assay for Monokine induced gamma interferon (MIG) Biomarker Activity (AID 2283063); conditions: primary human foreskin fibroblasts; actives raise or lower the signal
Procedure, shortened: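 MIG/CXCL9 measured by ELISA 24 h after dosing primary human skin fibroblasts. Activity fitted in both directions against DMSO controls. Cytotoxicity was checked in parallel cultures by SRB staining read at 560 nm.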

Measured: AC50

Clc1ccccc1-c1nnc(-c2ccccc2Cl)nn1
active: [3] 14.5 µM | [6] 3 µM | [19] 2.76 µM
not listed: [20]
inactive: all other assays above

CCN(CC)C(=O)SCc1ccc(Cl)cc1
inactive: all assays above

CCC(C)(NC(=O)c1cc(Cl)c(C)c(Cl)c1)C(=O)CCl (stereo not drawn)
active: [3] 5.56 µM | [4] 11.5 µM | [5] 9.89 µM | [6] 11.3 µM | [7] 30.6 µM | [8] 30.9 µM | [9] 4.14 µM | [10] 3.56 µM | [12] 34.3 µM | [20] 6.77 µM | [13] 30.4 µM | [14] 5.49 µM | [15] 8.04 µM | [16] 16.5 µM | [17] 10.8 µM | [18] 31.8 µM | [19] 26.6 µM
inactive: [1] | [2]

[2H]C1([2H])[n+]2ccccc2-c2cccc[n+]2C1([2H])[2H]
active: [3] 5.27 µM | [6] 1.16 µM | [9] 8.95 µM | [13] 3.17 µM | [17] 4.43 µM | [19] 20 µM
not listed: [11]
inactive: all other assays above

O=C(O)C(F)(F)C(F)(F)C(F)(F)C(F)(F)C(F)(F)C(F)(F)C(F)(F)F
active: [7] 22.4 µM | [9] 8.07 µM | [19] 30 µM
inactive: [1] | [2] | [3] | [4] | [5] | [6] | [7] | [8] | [9] | [10] | [12] | [13] | [14] | [15] | [16] | [17] | [18] | [19]
